Screening data as filed in PubChem.
NPR2 activator: GC-B (human) receptor activation. P20594. HEK293-GC-B cells, CNP EC30, cGMP TR-FRET; 0% at EC30 CNP, 100% saturating CNP. activation, % at 10 µM. hit rate 0.11% among 370,000;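 active = activation at 10 µM reaching about 35% in either raw or pattern-adjusted values, limit read from the data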
GC-A act: GC-A (human) enzyme activation; P16066; HEK293 GC-A cells, cGMP TR-FRET, EC30 ANP; 0% at EC30 ANP, 100% saturating ANP; activation, % at 10 µM; hit rate 0.14% among 370,000; AID 1671463; in the data active = activation above about 40%
Target sequence (P16066 whole entry, looked up): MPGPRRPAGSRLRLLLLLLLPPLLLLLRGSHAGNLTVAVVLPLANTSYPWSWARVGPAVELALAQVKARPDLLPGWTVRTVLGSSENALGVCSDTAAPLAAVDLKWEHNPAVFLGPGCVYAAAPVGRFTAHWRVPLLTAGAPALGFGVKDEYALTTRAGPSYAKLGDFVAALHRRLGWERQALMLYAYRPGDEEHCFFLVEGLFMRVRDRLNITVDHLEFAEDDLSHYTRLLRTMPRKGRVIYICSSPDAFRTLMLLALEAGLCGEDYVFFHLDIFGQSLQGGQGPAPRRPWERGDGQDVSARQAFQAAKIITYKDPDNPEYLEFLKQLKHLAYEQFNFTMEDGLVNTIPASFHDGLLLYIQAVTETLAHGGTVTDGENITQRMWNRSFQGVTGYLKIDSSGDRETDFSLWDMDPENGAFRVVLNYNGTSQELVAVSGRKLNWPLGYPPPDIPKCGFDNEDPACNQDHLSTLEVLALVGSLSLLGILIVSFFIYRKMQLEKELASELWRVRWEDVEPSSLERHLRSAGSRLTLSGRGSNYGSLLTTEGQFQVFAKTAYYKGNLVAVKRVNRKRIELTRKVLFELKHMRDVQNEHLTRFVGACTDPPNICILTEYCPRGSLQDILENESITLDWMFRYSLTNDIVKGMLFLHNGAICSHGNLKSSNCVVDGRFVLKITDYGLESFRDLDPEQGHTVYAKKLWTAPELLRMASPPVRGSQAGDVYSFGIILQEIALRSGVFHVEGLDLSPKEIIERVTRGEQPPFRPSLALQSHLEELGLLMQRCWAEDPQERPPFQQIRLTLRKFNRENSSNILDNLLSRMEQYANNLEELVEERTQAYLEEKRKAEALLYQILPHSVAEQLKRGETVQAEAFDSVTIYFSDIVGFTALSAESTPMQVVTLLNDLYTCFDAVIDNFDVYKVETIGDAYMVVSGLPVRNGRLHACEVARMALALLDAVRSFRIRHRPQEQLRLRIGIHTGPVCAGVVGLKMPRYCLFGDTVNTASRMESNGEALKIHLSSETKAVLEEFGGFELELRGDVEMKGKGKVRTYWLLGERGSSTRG
Rev-erbA mod: Rev-erb alpha (human) modulation. AID 1259318. P20393. hit rate 0.79% among 370,000. activity, % at 10 µM. Rev-erbα–FITC-DNA binding, fluorescence polarization, 90 min;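 active = activity above about 14%, limit read from the data; passing the limit was not always enough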
V-ATPase pH: regulators of yeast V-ATPase proton transport. hit rate 0.37% among 350,000. S. cerevisiae, pHLuorin cytosolic pH fluorescence. response, % at 10 µM; in the data active = response mostly above about 7.3%, no sharp cut-off; inactive = mostly below about 5.4%; note: actives read high
PG9 binder: binds the HIV-1 gp120 antibody PG9 | AID 624416 | TR-FRET gp120-PG9 antibody binding | inhibition, % at 6.7 µM | hit rate 0.43% among 360,000; in the data active = inhibition above about 8.5%
Rev-erbA confirm: confirmation of modulators of human Rev-erb alpha DNA binding; AID 1259319; Rev-erb alpha FITC-DNA binding, fluorescence polarization, 90 min; hit rate 61% among 3,000; shares compounds with Rev-erbA mod; activation, % at 25 µM;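 active = activation at or above a set limit, or at least 3 SD above the negative control mean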
RORg counter: RORgamma DNA-binding activity, dose-response counter-screen. hit rate 8% among 910. purified RORgamma protein-FITC-DNA binding, fluorescence polarization. IC50, µM. AID 1259320. shares compounds with Rev-erbA mod;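 active = Compounds whose fitted half-maximal concentration for disrupting protein-DNA binding is below 10 micromolar; the record names Rev-erb in its text, so the target is in doubt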
Of the large screens only hits and unclear results are named; the others gave an inactive call (follow-up assays come after a bar, where shown). A selection: hits, their analogues and other compounds. The true share with any hit is near 1.6%.

N#Cc1c(-c2ccccc2F)cc(C2CC2)nc1SCC(=O)c1cccs1	Rev-erbA mod 40 | Rev-erbA confirm 28
COC(=O)[C@]12CCCCC=C1N(Cc1cccc3ccccc13)C(=O)[C@H](CC(=O)NCc1cccs1)C2	Rev-erbA mod 16 (no result: V-ATPase pH) | Rev-erbA confirm inactive
NC(=S)Nc1nccc(-c2cccs2)n1	none
Cc1ccc(S(=O)(=O)N2CCN(c3ncnc4scc(-c5ccc(F)cc5)c34)CC2)cc1	Rev-erbA mod 24 | Rev-erbA confirm inactive
Cc1ccc(C(=O)Nc2ccc(C(F)(F)F)n(C)c2=O)cc1	Rev-erbA mod 28 | Rev-erbA confirm inactive
COc1cccc2cc(C(=O)NCc3ccc(Cl)cc3)c(=O)oc12	Rev-erbA mod 21 | Rev-erbA confirm inactive
COc1cccc(-n2c([S-])c(C(=O)Nc3ccc(S(=O)(=O)N4CCOCC4)cc3)[n+]3cc(C(N)=O)ccc23)c1	Rev-erbA mod 61.8 | Rev-erbA confirm 62.6 | RORg counter inactive
CC1(C(=O)NS(=O)(=O)c2cccc(Cl)c2)CCN1C(=O)CC1CCCCC1 (stereo unspecified)	Rev-erbA mod 16 (no result: V-ATPase pH) | Rev-erbA confirm inactive
CC(C)N1CCCCC(NC(=O)c2ccc(-c3ccccc3)cc2)C1=O (stereo unspecified)	none (no result: V-ATPase pH, PG9 binder)
COc1ccccc1-c1cc2nc(NCCc3ccc(S(N)(=O)=O)cc3)ccn2n1	none (no result: V-ATPase pH)
O=C(CSc1nc2ccccc2c(=O)n1-c1ccc(F)cc1)Nc1cc(S(=O)(=O)N2CCOCC2)ccc1Cl	Rev-erbA mod 65 | Rev-erbA confirm 34 | RORg counter inactive
COC(=O)c1cc(C#N)c(NCc2ccc(Cl)cc2Cl)nc1C	Rev-erbA mod 24 | Rev-erbA confirm inactive
C=CCn1c(SCC(=O)Nc2cc(C)c(Cl)cc2OC)nnc1-c1ccco1	none
CCOC(=O)c1sc2nc(C)nc(NC3CCC(O)CC3)c2c1C (stereo unspecified)	Rev-erbA mod 24 | Rev-erbA confirm inactive
CCn1c2ccccc2n2c(=O)c(=O)n(CC(=O)Nc3ccc(C(C)C)cc3)nc12	Rev-erbA mod 31 | Rev-erbA confirm inactive
CCOC(=O)[C@]12CCCC=C1N(CCCOC)C(=O)[C@@H]2CC(=O)N1CCN(C(=O)c2ccco2)CC1	none (no result: V-ATPase pH, PG9 binder)
CC1(Cc2ccccc2C#N)C(=O)Nc2ccc(-c3ccccc3)cc21 (stereo unspecified)	Rev-erbA mod 36 (no result: V-ATPase pH) | Rev-erbA confirm 51 | RORg counter inactive
O=C(CSc1ncnc2c1oc1ccccc12)NC1CCCCC1	none
Cc1ccc2nsnc2c1NC(=O)c1sc2ccccc2c1Cl	Rev-erbA mod 31 | Rev-erbA confirm 32 | RORg counter inactive
CSc1nc(C)c2c(n1)N(c1ccc(O)cc1)CC2	none
O=C(Nc1nc(-c2ccc3c(c2)Cc2ccccc2-3)cs1)c1ccccc1	Rev-erbA mod 50 | Rev-erbA confirm inactive
COc1ccc(CN2C(=O)CSCCC2(C)c2nnnn2-c2c(C)cccc2C)cc1 (stereo unspecified)	none (no result: V-ATPase pH, PG9 binder)
C[C@@H]1ON(C)[C@H]2C[C@H]3c4[nH]c5c(-c6ccc7c(c6)OCO7)cccc5c4CCN3C[C@@H]12	none (no result: V-ATPase pH, PG9 binder)
Cc1ccc(Cl)cc1N1CCN(S(=O)(=O)c2ccc(-c3ccc(=O)[nH]n3)o2)CC1	Rev-erbA mod 135 | Rev-erbA confirm 138 | RORg counter inactive
O=C(Cn1cc(C(F)(F)F)cc(Cl)c1=O)NCc1ccc(Cl)cc1Cl	Rev-erbA mod 39 | Rev-erbA confirm 56 | RORg counter inactive
COC(=O)[C@@]12CCCCC3=C1N(CCC3)C(=O)[C@H]2CC(=O)NCCCCc1ccccc1	none (no result: V-ATPase pH, PG9 binder)
O=C(Nc1ccc(OC(F)(F)F)cc1)Nc1c(-c2ccc(C(F)(F)F)cc2)nc2ncccn12	none (no result: V-ATPase pH, PG9 binder)
COc1ccc(-c2csc3nc(-c4ccc(C)cc4)oc(=O)c23)cc1OC	Rev-erbA mod 27 | Rev-erbA confirm inactive
CCCCNC(=O)c1onc(CSc2ccccn2)c1C(=O)NCCCC	none
Cc1ccccc1Cn1cc(NC(=O)c2nc3ncccn3n2)cn1	none
COC(=O)C1CN(Cc2cn(Cc3ccc(OC)cc3)nn2)CCS(=O)(=O)N1Cc1ccc(Cl)cc1 (stereo unspecified)	none (no result: V-ATPase pH, PG9 binder)
CCC[C@H]1[C@@H](OC(=O)NCc2ccc(Cl)c(Cl)c2)CC[C@@]23CCCN2C(=O)CCC[C@@H]13	none (no result: V-ATPase pH, PG9 binder)
CCc1nnc(NC(=O)C(CC)c2ccccc2)s1 (stereo unspecified)	none
O=C(COc1ncnc2c(Cl)cc(Cl)cc12)NC1CCCCCC1	Rev-erbA mod 30 | Rev-erbA confirm 32 | RORg counter 1.3
N#CC(C(=O)NCCc1ccccc1)c1nc2ccccc2nc1N1CCCCC1 (stereo unspecified)	Rev-erbA mod 36 (no result: V-ATPase pH) | Rev-erbA confirm inactive
CC(=O)c1sc(NC(=O)COc2ccc(Cl)cc2Cl)nc1C	Rev-erbA mod 31.0 | Rev-erbA confirm inactive
CC(=O)N1c2ccccc2Oc2cc3ccccc3cc21	none
O=C(CCc1c[nH]c2ccccc12)NCCc1ccc(Cl)cc1	Rev-erbA mod 37 | Rev-erbA confirm 36 | RORg counter inactive
COc1ccc(-c2cc(C(=O)NCC3CCCO3)c3cc(C)ccc3n2)cc1 (stereo unspecified)	none
Cc1cc(NC(=O)CSc2nc3c(C)c(C)ccc3cc2C)no1	Rev-erbA mod 25 | Rev-erbA confirm inactive
O=C1c2cccc3c(N4CCCCC4)ccc(c23)C(=O)N1c1ccccn1	none
CC1CCCCC1NC(=O)CSC1=Nc2ccccc2C2CC=NN12 (stereo unspecified)	none
Cc1cc2cc(C)c(NCCNC(=O)c3cccs3)nc2cc1C	Rev-erbA mod 21 | Rev-erbA confirm inactive
COc1cccc(/C=C2\CC3(OC(=O)c4ccco4)CCCN2C3)c1 (stereo unspecified)	none (no result: V-ATPase pH, PG9 binder)
COc1ccc(NC(=O)c2sc3ncn(CC(=O)N4CCN(c5ccccn5)CC4)c(=O)c3c2C)c(OC)c1	Rev-erbA mod 48 | Rev-erbA confirm inactive
CC(C)Sc1nc(SCC(=O)NCc2ccco2)c2c3c(sc2n1)COC(C)(C)C3	none
O=C(CSc1nnc(-c2ccccc2NC(=O)c2ccccc2)o1)OC1CCCCC1	Rev-erbA mod 108 | Rev-erbA confirm inactive
CC(=O)c1cnc2cc(-c3ccc(C)cc3)nn2c1C	none
COc1ccc(S[C@]2(C(=O)N(C)C)CC(=O)N(C(=O)/C=C/c3ccccc3)[C@@H]2c2ccc(OC)cc2)cc1	none (no result: V-ATPase pH, PG9 binder)
